# Experimental data as given in PubChem BioAssay (NCATS).
# Inconclusive results are not listed. Activity calls are given as the source filed them. Unless noted, calls come from the whole dose curve; as a rule, active = well fitted curve in the direction sought with a large enough effect; inconclusive = small, poorly fitted or top-dose-only effect, or another doubt; inactive = no such curve, though single readings can be large; an effect the other way counts as inactive or inconclusive.
# Key:
# [1] = target: Lysosomal acid glucosylceramidase (Homo sapiens) (UniProt P04062); test: Glucocerebrosidase-p2 (AID 348; in the data active = potency below about 10 µM; note: potency is the fitted concentration of half-maximal effect); conditions: purified GBA, blue fluorogenic substrate, 40 min
# Method in brief: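 Normal human glucocerebrosidase (0.2 nM) with blue fluorogenic substrate (80 uM final) in citrate/phosphate pH 5.9 with 10mM sodium taurocholate, 0.01% tween-20; 40 min RT, NaOH/glycine stop; fluorescence Ex 365/Em 440; AC50 from a titration from 0.6 nM upwards.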
# [2] = AP1 Signaling Pathway (AID 357; active = well fitted curve in either direction with a large enough effect, not every such curve was filed as active;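 note: ME-180 reporter cells stimulated with EGF at its EC50 level; % is set by controls: 0 for no effect and ±100 for the full control effect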); conditions: ME-180 AP-1-bla reporter, EGF-induced, beta-lactamase ratio, 5 h; at 7.69 µM (top of the series) unless noted
# Method in brief: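 Modulation of EGF-driven AP-1 transcription was assessed with a beta-lactamase reporter in ME-180 cells. Compound and EC50 EGF were co-incubated 5 hours at 37 °C before 2.5-hour CCF4 loading at room temperature and dual-emission reading.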
# [3] = target: Cytochrome P450 1A2 (Homo sapiens) (UniProt P05177); test: p450-cyp1a2 (AID 410; calls by dose curve; note: potency is the fitted concentration of half-maximal effect;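 for activity change, negative = inhibition: -100% = full effect of reference inhibitor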); conditions: recombinant CYP1A2, luciferin-ME demethylation, luminescence; series mostly up to 57 µM
# Method in brief: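 20nM CYP1A2, 100uM Luciferin-ME (=Km), 100mM KPO4; cpd 10 min RT; +NADPH regen, 60 min RT; stop/detect 20 min; luminescence. Normalized to furafylline 57 uM = full inhibition.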
# [4] = NFAT Signaling Pathway (AID 444; active = well fitted curve in either direction with a large enough effect, not every such curve was filed as active;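 note: carbachol stimulus at about its EC50 of 1 µM final; % is set by controls: 0 for no effect and ±100 for the full control effect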); conditions: Jurkat NFAT-bla M1, carbachol, beta-lactamase ratio, 5 h; at 7.69 µM (top of the series) unless noted
# Method in brief: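 Jurkat cells with NFAT-driven β-lactamase reporter and co-expressed M1 receptor, stimulated with carbachol (final 1 uM, ~EC50), compound titration, 5 h at 37 °C. CCF4 loaded 1 h at RT; 460/530 nm ratio gave %activity and AC50.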
# [5] = Stat Signaling Pathway (AID 446; active = well fitted curve in either direction with a large enough effect, not every such curve was filed as active;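 note: ME-180 cervical cancer cells given 40 pM IL-6 alongside compound; SIE-controlled beta-lactamase reporter measured as 460/530 nm FRET emission ratio; % is set by controls: 0 for no effect and ±100 for the full control effect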); conditions: ME-180 (cervical carcinoma) SIE beta-lactamase reporter, IL-6 stimulated, 5 h; at 7.69 µM (top of the series) unless noted
# Method in brief: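 Overnight-plated ME-180 cells bearing a STAT Inducible Element beta-lactamase reporter; 5 h co-exposure to compound and 40 pM IL-6; values normalized to 300 pM IL-6 and 125 nM JAK inhibitor controls.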
# [6] = target: Glucocorticoid receptor (Homo sapiens) (UniProt P04150); test: GR-GFP Redistribution (AID 450;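 active = compounds whose dose series gives a full or clear partial fitted curve of increased nuclear translocation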; note: potency is the fitted concentration of half-maximal effect); conditions: U2OS GR-GFP nuclear translocation, laser cytometry, 2 h
# [7] = target: Glucocorticoid receptor (Homo sapiens) (UniProt P04150); test: GR-EFC Redistribution (AID 451; calls by dose curve; note: potency is the fitted concentration of half-maximal effect); conditions: CHO-K1 GR-EFC translocation, beta-gal luminescence, 2 h
# Method in brief: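 CHO-K1 cells expressing nuclear EA and GR-ED fragments of b-gal; compounds titrated up to 46 uM final, 2 h at 37 C. GR nuclear translocation read as complemented b-gal luminescence after 1 h RT detection.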
# [8] = target: Mitogen-activated protein kinase 10 (Mus musculus) (UniProt Q61831); test: JNK3 AlphaScreen Assay (AID 530; active = well fitted curve in either direction with a large enough effect, not every such curve was filed as active;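 note: kinase came from lysate of stimulated human HepG2 cells; signal reports phosphorylation of biotinylated GST-cJun 1-79 at Ser73 with 10 µM ATP; % is set by controls: 0 for no effect and ±100 for the full control effect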); conditions: JNK3 lysate, c-Jun phosphorylation; series mostly up to 57.1 µM
# Method in brief: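 HepG2 lysate (IL-1b/TNFa pre-activated) + biotin-GST-cJun 1-79 + anti-pSer73 cJun; cpd titration, 15 min RT; ATP 10 uM start; Tris pH 7.6, MgCl2, DTT, vanadate; beads in EDTA buffer; AlphaScreen.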
# [9] = target: 3',5'-cyclic-AMP phosphodiesterase 4B (Homo sapiens) (UniProt Q07343); test: qHTS Assay for Inhibitors of PDE-IV (AID 607; active = well fitted activation curve with a large enough effect in the main read-out, with a control signal flat, not every such curve was filed as active; note: % of control where 0% means no effect); conditions: HEK293 ACTOne CNG channel cells, membrane potential fluorescence; series mostly up to 22.9 µM
# Method in brief: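 Live HEK293 cells with a modified cyclic nucleotide-gated (CNG) channel report intracellular cAMP via membrane-potential dye fluorescence (ex 535/em 590 nm). Endogenous PDE-IV was targeted. Compounds were tested at up to 22.9 uM final; RO 20-1724 100 uM served as control.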
# [10] = qHTS Assay for Lipid Storage Modulators (AID 1519; calls by dose curve); conditions: Drosophila S3 cells, BODIPY lipid droplet/cell ratio, laser cytometry, cells loaded with oleic acid; for activity change, negative = inhibition: at 57.5 µM (top of the series)
# Method in brief: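 Cells seeded at 5,000 per well were treated with compounds over a concentration series and loaded with oleic acid (400 uM, as added). Lipid droplet fluorescence (488 nm excitation, 500-530 nm channel) was read by laser-scanning cytometry and normalized to 20 uM Triacsin C.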
# [11] = target: Dual specificity protein kinase CLK4 (Homo sapiens) (UniProt Q9HAZ1); test: qHTS Assay for Inhibitors of CDC-like Kinase 4 (Kinase-Glo Assay) (AID 1770); conditions: recombinant Clk4, Kinase-Glo ATP depletion luminescence; series mostly up to 66.7 µM; note: nearly all actives have a fitted effect of over 65% in size; note: potency is the fitted concentration of half-maximal effect
# Method in brief: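 Luminescent ATP-depletion read-out (Kinase-Glo) after 4.5 h room-temperature reaction of Clk4 (25 nM final) with RS peptide (100 uM) and ATP (1 uM), pH 7.5 Tris buffer with MgCl2 and DTT.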
# [12] = target: Dual specificity protein kinase CLK4 (Homo sapiens) (UniProt Q9HAZ1); test: qHTS Assay for Inhibitors of CDC-like Kinase 4 (ADP-Glo Assay) (AID 1771); conditions: recombinant CLK4, ADP-Glo luminescence; series mostly up to 80 µM; note: nearly all actives have a fitted effect of over 70% in size; note: potency is the fitted concentration of half-maximal effect
# Method in brief: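 25 nM Clk4, 100 uM RS peptide, 1 uM ATP (final); 2 mM MgCl2, 0.5 mM EGTA, 2.5 mM DTT, 0.01% Triton X-100; 1 hr RT. ADP-Glo readout: ATP depletion 45 min, conversion/luciferase 30 min, luminescence.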
# [13] = target: Dual specificity protein kinase CLK4 (Homo sapiens) (UniProt Q9HAZ1); test: qHTS Assay for Inhibitors of CDC-like Kinase 4 (ADP-FP Assay) (AID 1795); conditions: Transcreener ADP fluorescence polarization; series mostly up to 50 µM; note: nearly all actives have a fitted effect of over 60% in size; note: potency is the fitted concentration of half-maximal effect
# Method in brief: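 Kinase activity was measured as ADP production using Transcreener orange tracer (4 nM) and ADP antibody (1 ug/mL) fluorescence polarization, with ADP calculated from a calibration curve. The 1 h reaction contained 6.25 nM Clk4, 1 uM ATP and 100 uM RS peptide at pH 7.5 with Mg2+.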
# [14] = target: Ubiquitin carboxyl-terminal hydrolase 1 (Homo sapiens) (UniProt O94782); test: Inhibitors of USP1/UAF1: Pilot qHTS (AID 504865); conditions: purified USP1/UAF1, Ub-rhodamine cleavage fluorescence; series mostly up to 54.9 µM; note: nearly all actives have a fitted effect of over 35% in size; note: potency is the fitted concentration of half-maximal effect
# Method in brief: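 Deubiquitinase activity followed as kinetic rhodamine fluorescence release from 150 nM Ub-Rho. 1 nM USP1/UAF1 with compound, after 15 min room-temperature preincubation, in HEPES pH 7.8 buffer containing TCEP, EDTA, BSA and Tween-20.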
# [15] = Primary qHTS for small molecule stabilizers of the endoplasmic reticulum resident proteome: Secreted ER Calcium Modulated Protein (SERCaMP) assay (AID 1508630); conditions: SH-SY5Y GLuc-SERCaMP (Gaussia luciferase released on ER calcium loss) secretion, thapsigargin, luminescence; series mostly up to 38.4 µM; note: % is set by controls: 0 for no effect and ±100 for the full control effect
# Method in brief: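 The SH-SY5Y reporter protocol was run at 3 concentrations up to 38.3 uM (primary) or 11 concentrations (follow-up): 16 h compound, 100 nM thapsigargin for 4 h, then extracellular luciferase luminescence.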
# [16] = target: Cytochrome P450 3A4 (Homo sapiens) (UniProt P08684); test: qHTS Assay for Activators of Cytochrome P450 3A4 (AID 885); conditions: recombinant CYP3A4, Luciferin-PPXE luminescence, 60 min; series mostly up to 57.1 µM; note: nearly all actives have a fitted effect of over 65% in size
# Method in brief: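 Using 20nM recombinant human CYP3A4 in potassium phosphate (200mM), substrate Luciferin-PPXE at 25uM, luminescent luciferin detection followed a 60-min RT NADPH reaction; data scaled to 57 uM ketoconazole.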
# [17] = measured here: cell count channel max response
# [18] = measured here: lipid channel max response
# Sequence of Cytochrome P450 1A2 (Homo sapiens) (P05177 whole entry, looked up): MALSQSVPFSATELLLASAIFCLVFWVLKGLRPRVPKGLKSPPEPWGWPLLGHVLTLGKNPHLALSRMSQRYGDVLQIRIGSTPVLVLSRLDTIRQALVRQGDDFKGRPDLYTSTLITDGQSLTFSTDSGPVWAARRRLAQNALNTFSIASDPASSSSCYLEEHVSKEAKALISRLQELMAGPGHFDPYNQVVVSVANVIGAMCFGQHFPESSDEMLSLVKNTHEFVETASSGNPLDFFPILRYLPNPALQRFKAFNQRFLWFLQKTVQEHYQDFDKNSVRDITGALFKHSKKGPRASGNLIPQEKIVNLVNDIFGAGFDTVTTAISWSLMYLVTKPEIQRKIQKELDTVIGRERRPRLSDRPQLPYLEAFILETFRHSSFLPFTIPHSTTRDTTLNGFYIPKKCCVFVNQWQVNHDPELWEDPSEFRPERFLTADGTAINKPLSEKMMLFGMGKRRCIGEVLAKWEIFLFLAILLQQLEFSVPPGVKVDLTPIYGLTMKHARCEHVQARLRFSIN
# Sequence of Lysosomal acid glucosylceramidase (Homo sapiens) (P04062 whole entry, looked up): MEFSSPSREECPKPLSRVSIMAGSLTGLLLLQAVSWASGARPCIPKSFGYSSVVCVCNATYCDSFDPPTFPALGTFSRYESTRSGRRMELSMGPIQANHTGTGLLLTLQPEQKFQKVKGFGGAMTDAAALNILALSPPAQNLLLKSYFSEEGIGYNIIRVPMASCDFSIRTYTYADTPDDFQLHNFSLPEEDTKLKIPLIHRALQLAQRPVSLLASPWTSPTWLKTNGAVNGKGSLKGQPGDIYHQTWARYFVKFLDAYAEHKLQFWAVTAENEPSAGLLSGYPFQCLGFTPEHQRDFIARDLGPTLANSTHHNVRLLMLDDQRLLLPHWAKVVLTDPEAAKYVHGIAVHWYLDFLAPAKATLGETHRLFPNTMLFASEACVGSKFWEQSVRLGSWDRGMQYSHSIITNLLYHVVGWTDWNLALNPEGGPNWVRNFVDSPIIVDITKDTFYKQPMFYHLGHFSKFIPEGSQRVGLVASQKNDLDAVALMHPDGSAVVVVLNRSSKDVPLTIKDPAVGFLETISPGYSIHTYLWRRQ
# Sequence of Cytochrome P450 3A4 (Homo sapiens) (P08684 whole entry, looked up): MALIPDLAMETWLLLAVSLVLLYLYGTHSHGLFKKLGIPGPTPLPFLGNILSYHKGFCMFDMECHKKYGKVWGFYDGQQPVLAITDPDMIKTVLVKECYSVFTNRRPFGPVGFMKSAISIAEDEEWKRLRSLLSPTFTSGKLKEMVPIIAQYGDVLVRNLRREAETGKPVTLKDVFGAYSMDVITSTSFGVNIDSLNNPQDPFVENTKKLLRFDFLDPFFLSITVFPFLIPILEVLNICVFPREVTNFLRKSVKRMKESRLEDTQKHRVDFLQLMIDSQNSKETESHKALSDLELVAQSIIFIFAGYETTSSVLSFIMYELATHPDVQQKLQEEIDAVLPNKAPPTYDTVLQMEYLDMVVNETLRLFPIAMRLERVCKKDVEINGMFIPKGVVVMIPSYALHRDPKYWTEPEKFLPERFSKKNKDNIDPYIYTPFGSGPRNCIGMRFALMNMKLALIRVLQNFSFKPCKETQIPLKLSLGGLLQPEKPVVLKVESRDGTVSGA
# Sequence of Ubiquitin carboxyl-terminal hydrolase 1 (Homo sapiens) (O94782 whole entry, looked up): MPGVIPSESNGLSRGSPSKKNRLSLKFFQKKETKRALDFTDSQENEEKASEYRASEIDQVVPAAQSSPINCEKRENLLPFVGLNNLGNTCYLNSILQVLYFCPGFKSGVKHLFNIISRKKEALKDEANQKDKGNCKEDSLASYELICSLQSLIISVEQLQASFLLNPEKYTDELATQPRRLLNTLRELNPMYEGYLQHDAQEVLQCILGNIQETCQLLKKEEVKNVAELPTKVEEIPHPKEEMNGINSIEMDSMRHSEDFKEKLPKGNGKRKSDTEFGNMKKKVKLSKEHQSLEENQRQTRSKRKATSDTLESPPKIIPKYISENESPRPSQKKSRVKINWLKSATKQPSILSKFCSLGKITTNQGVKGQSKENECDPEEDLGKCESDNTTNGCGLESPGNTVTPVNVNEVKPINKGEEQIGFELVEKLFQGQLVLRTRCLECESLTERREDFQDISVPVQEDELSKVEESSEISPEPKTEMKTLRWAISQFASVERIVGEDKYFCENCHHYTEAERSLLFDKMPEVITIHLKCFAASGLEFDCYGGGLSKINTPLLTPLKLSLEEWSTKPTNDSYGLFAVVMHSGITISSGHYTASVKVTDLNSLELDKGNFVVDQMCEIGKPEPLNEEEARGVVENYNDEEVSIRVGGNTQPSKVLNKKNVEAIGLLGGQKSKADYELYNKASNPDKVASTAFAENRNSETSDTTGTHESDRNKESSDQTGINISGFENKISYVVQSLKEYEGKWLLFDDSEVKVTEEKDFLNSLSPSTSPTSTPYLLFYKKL
# Sequence of Dual specificity protein kinase CLK4 (Homo sapiens) (Q9HAZ1 whole entry, looked up): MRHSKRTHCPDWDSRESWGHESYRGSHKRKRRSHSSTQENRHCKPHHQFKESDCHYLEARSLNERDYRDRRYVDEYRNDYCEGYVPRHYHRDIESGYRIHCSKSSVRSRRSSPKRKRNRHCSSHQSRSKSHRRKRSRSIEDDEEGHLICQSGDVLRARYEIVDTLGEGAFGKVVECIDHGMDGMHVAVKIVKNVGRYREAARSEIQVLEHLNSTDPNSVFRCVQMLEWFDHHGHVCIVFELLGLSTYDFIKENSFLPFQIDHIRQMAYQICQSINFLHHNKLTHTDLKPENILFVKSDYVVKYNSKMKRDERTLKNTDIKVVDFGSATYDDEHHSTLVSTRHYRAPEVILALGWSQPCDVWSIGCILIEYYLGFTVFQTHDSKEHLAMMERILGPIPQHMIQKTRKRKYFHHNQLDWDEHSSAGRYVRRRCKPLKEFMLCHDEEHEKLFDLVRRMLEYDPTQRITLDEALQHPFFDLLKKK
# Sequence of 3',5'-cyclic-AMP phosphodiesterase 4B (Homo sapiens) (Q07343 whole entry, looked up): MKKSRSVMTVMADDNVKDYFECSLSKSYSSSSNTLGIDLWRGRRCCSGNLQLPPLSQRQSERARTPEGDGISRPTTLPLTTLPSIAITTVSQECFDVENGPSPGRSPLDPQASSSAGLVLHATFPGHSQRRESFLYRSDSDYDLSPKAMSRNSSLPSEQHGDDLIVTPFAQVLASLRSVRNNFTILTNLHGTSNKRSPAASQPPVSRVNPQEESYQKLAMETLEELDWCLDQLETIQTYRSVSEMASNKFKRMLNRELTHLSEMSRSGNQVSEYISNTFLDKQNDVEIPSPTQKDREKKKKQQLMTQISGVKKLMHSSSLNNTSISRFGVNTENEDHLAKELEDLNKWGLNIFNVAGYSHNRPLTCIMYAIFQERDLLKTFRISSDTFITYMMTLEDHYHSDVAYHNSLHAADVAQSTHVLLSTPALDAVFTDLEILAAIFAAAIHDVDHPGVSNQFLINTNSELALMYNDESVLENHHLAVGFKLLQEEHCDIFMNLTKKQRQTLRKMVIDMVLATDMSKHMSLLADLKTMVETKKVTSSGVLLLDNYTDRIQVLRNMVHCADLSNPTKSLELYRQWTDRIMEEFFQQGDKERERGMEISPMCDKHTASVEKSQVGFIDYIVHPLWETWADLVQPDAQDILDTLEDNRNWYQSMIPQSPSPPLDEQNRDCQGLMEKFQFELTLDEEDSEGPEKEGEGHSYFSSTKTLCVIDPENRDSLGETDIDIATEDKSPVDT
# Sequence of Glucocorticoid receptor (Homo sapiens) (P04150 whole entry, looked up, the tested form may be a part): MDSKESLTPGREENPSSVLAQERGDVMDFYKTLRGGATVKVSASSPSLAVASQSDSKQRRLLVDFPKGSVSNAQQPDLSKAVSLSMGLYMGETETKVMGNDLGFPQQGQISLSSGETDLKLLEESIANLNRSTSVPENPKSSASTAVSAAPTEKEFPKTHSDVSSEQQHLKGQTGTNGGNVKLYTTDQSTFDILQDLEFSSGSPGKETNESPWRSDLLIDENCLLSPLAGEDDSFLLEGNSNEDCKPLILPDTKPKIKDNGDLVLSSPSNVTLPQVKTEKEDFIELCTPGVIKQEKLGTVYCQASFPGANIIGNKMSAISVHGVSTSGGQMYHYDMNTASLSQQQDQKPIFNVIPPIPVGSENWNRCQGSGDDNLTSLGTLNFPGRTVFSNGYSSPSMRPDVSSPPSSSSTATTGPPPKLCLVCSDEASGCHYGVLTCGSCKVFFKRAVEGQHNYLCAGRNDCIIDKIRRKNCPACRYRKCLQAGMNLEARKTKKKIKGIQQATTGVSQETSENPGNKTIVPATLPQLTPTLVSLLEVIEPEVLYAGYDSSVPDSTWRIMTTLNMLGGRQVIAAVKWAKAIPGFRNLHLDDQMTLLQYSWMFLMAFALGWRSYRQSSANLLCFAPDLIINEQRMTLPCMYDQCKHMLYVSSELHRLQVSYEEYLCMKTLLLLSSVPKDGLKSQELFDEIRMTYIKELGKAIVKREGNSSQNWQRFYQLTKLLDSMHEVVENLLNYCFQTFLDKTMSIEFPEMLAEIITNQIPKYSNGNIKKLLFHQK
SMILES,Potency [1],"activity change, negative = inhibition [2]",Potency [3],"activity change, negative = inhibition [4]","activity, negative = inhibition [5]",Potency [6],Potency [7],outcome [8],Potency [9],"activity change, negative = inhibition [10]","max response [10, 17] [%]","max response [10, 18] [%]",Potency [11],Potency [12],Potency [13],Potency [14],Potency [15],Potency [16]
Cc1nc2cnc(Nc3ccccc3)nc2n(CCC#N)c1=O,> 11.4 µM (inactive),-11.3% (inactive),0.631 µM (active),-3.1% (inactive),-19.6% (inactive),> 9.22 µM (inactive),> 46 µM (inactive),inactive,inactive,-7.58% (inactive),-11.1,-20.1,inactive,inactive,inactive,inactive,inactive,
CN1CCN(c2ncc3nc(-c4cc(F)cc(F)c4)c(=O)n(C)c3n2)CC1,> 11.4 µM (inactive),11.2% (inactive),5.01 µM (active),5.17% (inactive),12.7% (inactive),> 9.22 µM (inactive),> 46 µM (inactive),inactive,inactive,4.65% (inactive),14.2,19.8,inactive,inactive,inactive,inactive,inactive,
COc1cccc(-c2cncnc2NC2CCNCC2)c1,> 11.4 µM (inactive),-6.98% (inactive),inactive,9.29% (inactive),13.9% (inactive),> 46 µM (inactive),> 46 µM (inactive),inactive,inactive,2.06% (inactive),12.6,15.6,inactive,inactive,inactive,inactive,inactive,
COc1ccc(-c2nc3cnc(N4CCOCC4)nc3n(C[C@H]3CCCO3)c2=O)cc1,> 11.4 µM (inactive),8.17% (inactive),5.01 µM (active),15.8% (inactive),9.41% (inactive),> 9.22 µM (inactive),> 46 µM (inactive),inactive,inactive,1.98% (inactive),4.58,6.82,inactive,inactive,inactive,inactive,inactive,
CC(=O)NCCNc1ncnc2ccc(-c3cccc(NS(C)(=O)=O)c3)cc12,> 11.4 µM (inactive),3.51% (inactive),15.8 µM (active),7.81% (inactive),6.44% (inactive),> 46 µM (inactive),> 46 µM (inactive),inactive,inactive,1.93% (inactive),24.3,24.6,12.6 µM (active),12.6 µM (active),8.91 µM (active),inactive,inactive,inactive
COCCn1c(=O)c(-c2ccccc2)nc2cnc(OC)nc21,> 11.4 µM (inactive),-2.69% (inactive),1 µM (active),-14.5% (inactive),-12.2% (inactive),> 9.22 µM (inactive),> 46 µM (inactive),inactive,inactive,5.61% (inactive),16.8,21.9,inactive,inactive,inactive,inactive,inactive,inactive
O=c1c(-c2ccc(F)cc2)nc2cnc(N3CCOCC3)nc2n1Cc1cccs1,> 11.4 µM (inactive),14.2% (inactive),12.6 µM (active),13.3% (inactive),18.2% (inactive),> 9.22 µM (inactive),> 46 µM (inactive),inactive,inactive,-1.08% (inactive),9.38,7.2,inactive,inactive,inactive,inactive,inactive,inactive
FC(F)(F)c1ccccc1-c1nccc(NCc2cccs2)n1,> 11.4 µM (inactive),2% (inactive),1.26 µM (active),-3.1% (inactive),-15.9% (inactive),> 46 µM (inactive),> 46 µM (inactive),inactive,,5.22% (inactive),6.69,8.2,inactive,inactive,inactive,11.2 µM (active),inactive,inactive
